Potency data for ten compounds are collected here from PubChem BioAssay (Tox21).

“And” between values parts separate entries of the source, which are not always exact repeats. Equal values may be shown once. Inconclusive results are not listed. Some structures have more than one record in an assay (separate samples or runs), and their calls can disagree. The source made the active and inactive calls. Unless noted, the call rests on the fitted dose curve; in most records, active means well fitted curve in the direction sought with a large enough effect in the repeat runs; inconclusive means weak or mixed curves; inactive means no such curve, though single readings can be large; an effect the other way counts as inactive or inconclusive.

The nature of assay [1]: qHTS assay to identify aromatase inhibitors - cell viability counter screen (AID 743084).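 Further: cells stimulated with testosterone during compound exposure; nearly all actives have a fitted effect of over 55% in size.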 Further: potency means the concentration at half of the fitted maximal effect. A general note: qHTS replaces the single test concentration by a dilution series.
A short description of assay [2]: qHTS assay to identify small molecule that activate the aryl hydrocarbon receptor (AhR) signaling pathway - cell viability counter screen (AID 743086). Further: nearly all actives have a fitted effect of over 45% in size. Further: potency means the concentration at half of the fitted maximal effect. In a few lines: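 HepG2-AhR-luc (HG2L7.5c1) cells, 4000/well, were preincubated 5 h at 37C, exposed to compound in qHTS format for 24 hr at 37C, then given CellTiter-Fluor for 30 min; viability was read as fluorescence in the reporter wells.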

Assay [3] has as its target Peroxisome proliferator-activated receptor gamma (Homo sapiens) (UniProt P37231). Put plainly: qHTS assay to identify small molecule agonists of the peroxisome proliferator-activated receptor gamma (PPARg) signaling pathway (AID 743094; active means well fitted activation curve with a large enough effect in the signal ratio in the repeat runs, not every such curve was filed as active; the % refers to the signal ratio; further: potency means the concentration at half of the fitted maximal effect). An outline of the steps: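 Cell-based bla reporter, HEK293H background, PPARg-driven UAS. Pre-incubation 5 h, 37C, 5% CO2. Compound 17 h, 37C. Substrate 1 h RT; fluorescence.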

Assay [4] in a line: qHTS assay to identify small molecule antagonists of the peroxisome proliferator-activated receptor gamma (PPARg) signaling pathway - cell viability counter screen (AID 743194). Further: nearly all actives have a fitted effect of over 55% in size. Further: potency means the concentration at half of the fitted maximal effect. As to conditions: Potency: co-treated with 50 nM rosiglitazone unless noted. In a few lines:
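PPARg-UAS-bla HEK293H cells were plated, rested 5 h at 37 C, then treated with compounds plus rosiglitazone (50 nM final) for 17 h at 37 C; viability was then read by CellTiter-Glo luminescence after 30 min at room temperature.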

The nature of assay [5]: qHTS assay for small molecule agonists of the antioxidant response element (ARE) signaling pathway (AID 743202; active means well fitted activation curve with a large enough effect in the signal ratio in the repeat runs, not every such curve was filed as active; the % refers to the signal ratio). An outline of the steps: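 Following a 16 h, 37 C exposure of reporter HepG2 cells (ARE-driven beta-lactamase, 2,000 cells/well) to compounds, FRET substrate was applied for 2 h at room temperature and fluorescence intensity recorded.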
Assay [6] can be described thus: qHTS assay for small molecule agonists of the antioxidant response element (ARE) signaling pathway - cell viability counter screen (AID 743203; calls by dose curve; further: nearly all actives have a fitted effect of over 55% in size; further: potency means the concentration at half of the fitted maximal effect). In a few lines: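 Measured in the same wells as the beta-lactamase ARE reporter, this read-out is CellTiter-Glo luminescence from HepG2 ARE-bla cells given compounds for 16 hrs.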
Assay [7] in a line: qHTS assay for small molecule activators of the heat shock response signaling pathway - cell viability counter screen (AID 743209). Further: nearly all actives have a fitted effect of over 50% in size. Further: potency means the concentration at half of the fitted maximal effect. An outline of the steps: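 Same-well multiplex: after 2.5 h room-temperature incubation with LiveBLAzer B/G substrate and fluorescence reading, CellTiter-Glo reagent was added to HSE-bla HeLa cells that had received compound for 5 h at 37 C; luminescence read after 30 min.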

A short description of assay [8]: qHTS assay to identify small molecule agonists of the peroxisome proliferator-activated receptor delta (PPARd) signaling pathway - cell viability counter screen (AID 743211). Further: nearly all actives have a fitted effect of over 55% in size. Further: potency means the concentration at half of the fitted maximal effect. In a few lines: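 Viability was measured as CellTiter-Glo luminescence (30 min, room temperature) in the same wells as the beta-lactamase readout. GeneBLAzer PPARd UAS-bla HEK293H cells received compound after 5 h plating and were incubated 17 h at 37 C.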

Assay [9] addresses Peroxisome proliferator-activated receptor delta (Homo sapiens) (UniProt Q03181). The experiment in a line: qHTS assay to identify small molecule agonists of the peroxisome proliferator-activated receptor delta (PPARd) signaling pathway (AID 743212; calls by dose curve). In a few lines:
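Beta-lactamase reporter read by fluorescence (LiveBLAzer B/G FRET, 2 h, room temperature). Test agents, in DMSO, incubated at 37 C with PPARd-bla HEK293H cells.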

Assay [10] in a line: qHTS assay to identify small molecule antagonists of the peroxisome proliferator-activated receptor delta (PPARd) signaling pathway - cell viability counter screen (AID 743213). Further: nearly all actives have a fitted effect of over 50% in size. Further: potency means the concentration at half of the fitted maximal effect. In a few lines: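 HEK293H cells with the PPARd UAS-bla reporter, co-treated 17 h at 37 C with compounds and L165041 (300 nM final), were lysed with CellTiter-Glo. Luminescence indicated viable cell content.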

For assay [11], the target named is Peroxisome proliferator-activated receptor delta (Homo sapiens) (UniProt Q03181). Put plainly: qHTS assay to identify small molecule antagonists of the peroxisome proliferator-activated receptor delta (PPARd) signaling pathway (AID 743215; active means well fitted inhibition curve with a large enough effect in the signal ratio in the repeat runs, not every such curve was filed as active; the % refers to the signal ratio;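 further: cells stimulated with agonist L165041 at 300 nM final during compound exposure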; further: potency means the concentration at half of the fitted maximal effect). An outline of the steps: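 Fluorescence from cleaved LiveBLAzer B/G FRET substrate (2 h, room temperature) reports PPARd-driven beta-lactamase in HEK293H UAS-bla cells. Cells had been treated 17 h at 37 C with compound plus 300 nM final L165041.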
Chain of Peroxisome proliferator-activated receptor delta (Homo sapiens) (Q03181 whole entry, looked up): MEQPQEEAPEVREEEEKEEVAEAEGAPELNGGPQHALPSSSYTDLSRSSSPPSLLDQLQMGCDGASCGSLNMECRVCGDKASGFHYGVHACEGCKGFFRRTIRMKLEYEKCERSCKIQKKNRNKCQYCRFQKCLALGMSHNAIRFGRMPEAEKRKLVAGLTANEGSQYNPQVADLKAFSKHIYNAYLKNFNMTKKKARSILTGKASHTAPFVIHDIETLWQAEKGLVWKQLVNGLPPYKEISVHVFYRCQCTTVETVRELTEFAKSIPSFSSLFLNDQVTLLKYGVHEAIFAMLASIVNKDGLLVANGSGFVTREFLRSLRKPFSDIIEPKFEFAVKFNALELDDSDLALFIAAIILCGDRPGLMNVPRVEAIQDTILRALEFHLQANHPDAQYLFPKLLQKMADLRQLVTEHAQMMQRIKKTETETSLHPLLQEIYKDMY

Assay [12] in a line: qHTS assay to identify small molecule antagonists of the farnesoid-X-receptor (FXR) signaling pathway - cell viability counter screen (AID 743221; active means well fitted cell-killing curve with a large enough effect in the repeat runs, not every such curve was filed as active; further: nearly all actives have a fitted effect of over 50% in size; further: potency means the concentration at half of the fitted maximal effect). In a few lines:
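Cytotoxicity counter screen run in the FXR-bla reporter wells: HEK 293T cells exposed to compound with 50 uM (final) chenodeoxycholic acid for 16 h, 37 C, then viability measured by CellTiter-Glo luminescence after 30 min, room temperature.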

Assay [13] concerns the target Vitamin D3 receptor (Homo sapiens) (UniProt P11473). Put plainly: qHTS assay to identify small molecule agonists of the vitamin D receptor (VDR) signaling pathway (AID 743222; calls by dose curve). An outline of the steps: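 Following 4 h attachment at 37C, VDR-bla cells (2,000 per well) received DMSO-dissolved compounds or controls. After 16 h incubation, LiveBLAzer B/G FRET substrate was added and fluorescence read 2 h later at room temperature.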

Assay [14] has as its target Peroxisome proliferator-activated receptor gamma (Homo sapiens) (UniProt P37231). Put plainly: qHTS assay to identify small molecule antagonists of the peroxisome proliferator-activated receptor gamma (PPARg) signaling pathway (AID 743191; calls by dose curve; further: nearly all actives have a fitted effect of over 30% in size; further: potency means the concentration at half of the fitted maximal effect). An outline of the steps:
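GeneBLAzer PPARg UAS-bla HEK293H cells carrying a UAS-driven beta-lactamase reporter were plated at 3000 cells/well, preincubated 5 h at 37C, then given compound for 17 h at 37C; LiveBLAzer B/G FRET substrate was read after 1 h at room temperature.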

Assay [15] can be described thus: qHTS assay to identify small molecule agonists of the farnesoid-X-receptor (FXR) signaling pathway - cell viability counter screen (AID 743218). Further: nearly all actives have a fitted effect of over 45% in size. Further: potency means the concentration at half of the fitted maximal effect. In a few lines:
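Readout: CellTiter-Glo luminescence, 30 min RT, multiplexed after the FXR-bla FRET reading. HEK 293T FXR-UAS-bla cells received compound 5 h post-plating and were incubated 16 h at 37 C.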

Assay [16] deals with Vitamin D3 receptor (Homo sapiens) (UniProt P11473). The experiment in a line: qHTS assay to identify small molecule antagonists of the vitamin D receptor (VDR) signaling pathway (AID 743223; active means well fitted inhibition curve with a large enough effect in the signal ratio in the repeat runs, not every such curve was filed as active; the % refers to the signal ratio). In a few lines: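 Antagonist mode: compound added to VDR-bla cells alongside agonist 1alpha,25-dihydroxyvitamin D3 (3 nM final), incubation 16 h at 37C. Read-out is LiveBLAzer FRET fluorescence, 2 h at room temperature.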
Chain of Vitamin D3 receptor (Homo sapiens) (P11473 whole entry, looked up): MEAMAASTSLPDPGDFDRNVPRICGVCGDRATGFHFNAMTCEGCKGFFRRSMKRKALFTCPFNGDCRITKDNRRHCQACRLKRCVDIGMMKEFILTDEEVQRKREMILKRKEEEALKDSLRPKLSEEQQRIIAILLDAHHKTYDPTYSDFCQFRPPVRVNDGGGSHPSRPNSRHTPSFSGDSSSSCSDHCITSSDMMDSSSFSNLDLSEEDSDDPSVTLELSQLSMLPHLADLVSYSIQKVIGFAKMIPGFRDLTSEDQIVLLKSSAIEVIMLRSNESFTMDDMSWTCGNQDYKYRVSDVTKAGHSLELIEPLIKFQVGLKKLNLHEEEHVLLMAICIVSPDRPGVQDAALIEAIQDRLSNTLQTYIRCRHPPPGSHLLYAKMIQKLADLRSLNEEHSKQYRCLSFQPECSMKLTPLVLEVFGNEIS

Assay [17] is described as follows: qHTS assay for small molecule activators of the heat shock response signaling pathway (AID 743210; active means well fitted activation curve with a large enough effect in the signal ratio in the repeat runs, with a control signal flat, not every such curve was filed as active; the % refers to the signal ratio; further: series mostly up to about 63 µM). In a few lines:
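Heat shock element–beta-lactamase HeLa reporter cells; qHTS with compounds for 5 h at 37 C; detection by FRET substrate fluorescence after 2.5 h at RT.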

The target of assay [18] is Bile acid receptor (Homo sapiens) (UniProt Q96RI1). Put plainly: qHTS assay to identify small molecule antagonists of the farnesoid-X-receptor (FXR) signaling pathway (AID 743217; active means well fitted inhibition curve with a large enough effect in the signal ratio in the repeat runs, not every such curve was filed as active; the % refers to the signal ratio). An outline of the steps:
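FRET fluorescence after 2 h room-temperature LiveBLAzer loading gives the readout. Prior step: FXR-bla HEK 293T cells, seeded and incubated 5 h, received test compounds plus 50 uM final CDCA for 16 h at 37 °C.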

The target is the same in assay [19]. Put plainly: qHTS assay to identify small molecule agonists of the farnesoid-X-receptor (FXR) signaling pathway (AID 743220; active means well fitted activation curve with a large enough effect in the signal ratio in the repeat runs, not every such curve was filed as active; the % refers to the signal ratio). In a few lines: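 FXR-UAS-bla HEK 293T cells carrying a UAS-driven beta-lactamase reporter were plated for 5 h at 37C/5% CO2, then exposed to DMSO-dissolved Tox21 10K compounds for 16 h at 37C. A LiveBLAzer B/G FRET substrate was loaded for 2 h at room temperature before fluorescence reading.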

The target of assay [20] is Aryl hydrocarbon receptor (Homo sapiens) (UniProt P35869). Put plainly: qHTS assay to identify small molecule that activate the aryl hydrocarbon receptor (AhR) signaling pathway (AID 743085).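 Further: HG2L7.5c1 human HepG2 liver cells with stably integrated DRE-driven firefly reporter; series mostly up to about 70 µM; nearly all actives have a fitted effect of over 15% in size.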 An outline of the steps:
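Luminescence (ONE-Glo) from a dioxin-responsive-element luciferase reporter in HG2L7.5c1 HepG2 cells after 24 hr compound exposure at 37C; viability measured by CellTiter-Fluor fluorescence beforehand.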

Chain of Peroxisome proliferator-activated receptor gamma (Homo sapiens) (P37231 whole entry, looked up): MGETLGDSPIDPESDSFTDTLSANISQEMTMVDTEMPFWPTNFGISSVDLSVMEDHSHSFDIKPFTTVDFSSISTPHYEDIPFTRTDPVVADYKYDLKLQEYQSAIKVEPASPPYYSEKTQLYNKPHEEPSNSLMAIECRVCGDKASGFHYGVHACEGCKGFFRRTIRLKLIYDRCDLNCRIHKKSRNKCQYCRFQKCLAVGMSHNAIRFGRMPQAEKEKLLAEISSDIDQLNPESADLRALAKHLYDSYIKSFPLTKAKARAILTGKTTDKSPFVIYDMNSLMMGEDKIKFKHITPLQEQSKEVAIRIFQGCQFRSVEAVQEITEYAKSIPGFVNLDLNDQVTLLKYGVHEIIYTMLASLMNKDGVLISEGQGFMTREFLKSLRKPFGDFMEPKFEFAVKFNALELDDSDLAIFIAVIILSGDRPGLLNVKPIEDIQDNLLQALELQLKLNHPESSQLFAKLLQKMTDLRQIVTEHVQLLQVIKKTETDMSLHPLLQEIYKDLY
Chain of Bile acid receptor (Homo sapiens) (Q96RI1 whole entry, looked up): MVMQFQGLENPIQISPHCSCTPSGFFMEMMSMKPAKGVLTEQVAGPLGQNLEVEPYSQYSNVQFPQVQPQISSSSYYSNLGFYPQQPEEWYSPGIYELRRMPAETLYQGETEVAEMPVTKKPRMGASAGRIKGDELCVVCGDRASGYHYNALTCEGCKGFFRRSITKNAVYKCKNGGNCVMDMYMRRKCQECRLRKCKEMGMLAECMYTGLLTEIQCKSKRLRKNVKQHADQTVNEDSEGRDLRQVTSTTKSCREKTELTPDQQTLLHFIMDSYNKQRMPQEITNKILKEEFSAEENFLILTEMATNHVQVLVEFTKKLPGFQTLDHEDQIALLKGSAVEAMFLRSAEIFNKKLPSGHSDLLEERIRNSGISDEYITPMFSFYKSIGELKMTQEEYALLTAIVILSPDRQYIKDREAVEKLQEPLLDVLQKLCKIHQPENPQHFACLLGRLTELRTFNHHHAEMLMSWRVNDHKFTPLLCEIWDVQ
Chain of Aryl hydrocarbon receptor (Homo sapiens) (P35869 whole entry, looked up): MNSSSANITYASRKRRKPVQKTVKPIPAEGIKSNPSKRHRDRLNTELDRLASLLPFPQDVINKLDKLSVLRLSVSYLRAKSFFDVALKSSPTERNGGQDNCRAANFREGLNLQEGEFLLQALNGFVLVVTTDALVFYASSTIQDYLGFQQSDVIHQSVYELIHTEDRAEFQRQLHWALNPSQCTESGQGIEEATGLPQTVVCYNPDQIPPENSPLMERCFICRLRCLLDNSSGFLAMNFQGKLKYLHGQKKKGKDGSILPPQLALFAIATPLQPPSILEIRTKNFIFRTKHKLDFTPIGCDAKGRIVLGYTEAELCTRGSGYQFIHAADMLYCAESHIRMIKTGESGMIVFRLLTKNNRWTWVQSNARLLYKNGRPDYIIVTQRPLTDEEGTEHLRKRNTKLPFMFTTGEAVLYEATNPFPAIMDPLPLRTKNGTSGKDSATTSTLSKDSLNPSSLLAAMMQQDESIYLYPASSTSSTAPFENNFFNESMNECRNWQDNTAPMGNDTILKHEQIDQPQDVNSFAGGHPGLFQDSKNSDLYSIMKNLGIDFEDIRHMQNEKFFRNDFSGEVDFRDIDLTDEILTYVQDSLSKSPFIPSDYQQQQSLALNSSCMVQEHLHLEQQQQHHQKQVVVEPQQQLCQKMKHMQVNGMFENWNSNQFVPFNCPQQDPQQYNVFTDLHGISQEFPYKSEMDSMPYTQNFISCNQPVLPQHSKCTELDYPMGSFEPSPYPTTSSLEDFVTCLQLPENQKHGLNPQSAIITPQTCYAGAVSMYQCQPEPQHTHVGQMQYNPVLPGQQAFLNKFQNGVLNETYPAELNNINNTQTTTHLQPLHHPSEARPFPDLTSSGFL

With `CCCCC(CC)COC(=O)OOC(C)(C)C` (stereo unspecified), the Potency result in assay [1], in assay [2], in [3], in [4], in assay [5] and in [6] was “inactive” each time. Further, the Potency result in [8], in assay [9], in assay [10], in assay [11], in [12] and in [13] was “inactive” throughout. In addition, the Potency in assay [7] is 49 µM (active).
Consider `CC1CCCC1`, for which the Potency entry in assay [1], in [2], in [3], in [4], in assay [6] and in [8] was “inactive” throughout. Also, the Potency result in [9], in [10], in assay [11], in [15], in assay [12] and in assay [16] was “inactive” in each case. Further, the Potency is 21.5 µM (active) in assay [14] and 12.1 µM (active) in assay [7].
With `N#Cc1c[nH]cc1-c1cccc2c1OC(F)(F)O2`, the Potency result in assay [1], in assay [3], in assay [4], in assay [5], in [6] and in assay [7] was “inactive” throughout. In addition, the Potency entry in [17], in [9], in assay [15] and in assay [12] was “inactive” in each case.
Turning to `COP(=S)(NC(C)C)Oc1ccc(C)cc1[N+](=O)[O-]` (stereo unspecified), the Potency result in [1], in assay [3], in assay [4], in [5], in assay [6] and in assay [7] was “inactive” throughout. For the same compound, the Potency entry in assay [17], in assay [8], in assay [9], in assay [10], in [11] and in [18] was “inactive” each time. Moreover, the Potency entry in assay [15], in assay [19], in assay [12], in assay [13] and in [16] was “inactive” throughout.
With `C1=CCC=C1`, the Potency result in [1], in assay [4], in assay [5], in assay [6], in [7] and in assay [8] was “inactive” in each case. Moreover, the Potency result in assay [10], in assay [15] and in assay [13] was “inactive” throughout.
As for `CC(Cc1ccc(OCC(=O)O)cc1)NCC(O)c1csc(C(F)(F)F)n1` (stereo unspecified), the Potency entry in [20], in [2], in [3], in assay [14], in assay [4] and in assay [5] was “inactive” throughout. The Potency entry in assay [6], in [17], in assay [8], in assay [10], in [15] and in [12] was “inactive” in each case. In addition, the Potency result in assay [16] is “inactive”.
`O.O.O.O=C([O-])[C@H]([O-])[C@@H]([O-])C(=O)[O-].O=C([O-])[C@H]([O-])[C@@H]([O-])C(=O)[O-].[K+].[K+].[Sb+3].[Sb+3]`: the Potency result in assay [1], in assay [4], in assay [6], in [10], in assay [15] and in assay [12] was “inactive” in each case. In addition, in assay [11], the Potency is 12.4 µM (active).
For the compound `CCC[CH2][Sn]([CH2]CCC)([CH2]CCC)[CH2]CCC`, the Potency was 43.3 µM (active) in assay [1]; 54.9 µM (active) in [3]; 19.5 µM (active) in assay [4]; 15.4 µM (active) in [6]; 43.6 µM (active) in assay [8]; 15.5 µM (active) in [11]. In addition, the Potency in assay [15] is 49 µM (active).
In the case of `CCC[CH2][Sn]([CH2]CCC)([O]C(C)=O)[O]C(C)=O`, the Potency was 13.8 µM (active) in assay [1]; 2.78 µM (active) in assay [4]; 6.17 µM (active) in [6]; 19.7 µM (active) in assay [11]; 11.1 µM (active) in assay [15]; 17.5 µM (active) in assay [12].
`CCN(CC)C(=S)S`: the Potency was 8.71 µM (active) and 7.65 µM (active) and 4.86 µM (active) in assay [1]; “inactive and 19.2 µM (active) and 30.6 µM (active)” in [2]; 6.98 µM (active) and 2.75 µM (active) in [7]; 13.9 µM (active) and 3.87 µM (active) and 4.9 µM (active) in assay [8]; “inactive and 6.13 µM (active) and 3.47 µM (active)” in [10]; 12.4 µM (active) in assay [15]. For the same compound, the Potency in assay [12] is 22.1 µM (active) and 4.87 µM (active) and 7.76 µM (active). Besides, the Potency entry in assay [14], in assay [4] and in assay [6] was “inactive” in each case.
